Shown are actives, neighbours in structure and some others; about 1.5% of the full set was active somewhere.
Measles CPE: protection of cells from measles virus. actives 1.5% (n = 140,000). protection (pct of control), % at 4 µM. Measles virus-infected cells, CPE protection, absorbance. AID 841; in the data active = protection mostly above about 24%, no sharp cut-off; inactive = mostly below about 26%
cytoskel mod: alters cytoskeleton assembly in HUVEC cells; HUVEC TNFa F-actin phalloidin imaging, high content; inhibition, % at 2 µM; actives 0.18% (n = 91,000);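 active = inhibition above the batch mean plus 3 SD and confirmed as a hit by visual image inspection, cut at about 30% in these data, passing the limit was not always enough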
* marks the source's active call; other numbers are inactive results; . = no result shown.

SMILES | Measles CPE | cytoskel mod
O=C(NC(=S)Nc1nc2c(ccc3ccccc32)s1)c1cccs1 | 14 | .
Cc1cccc(C(=O)N2CCc3cc(-c4nc(NC(=O)Cn5nnc6ccccc6c5=O)sc4C)ccc32)c1 | 33 | .
COC(=O)c1ccc(SCC(=O)NC2CCCCC2)c([N+](=O)[O-])c1 | 5 | .
COc1cccc(N=c2oc3c(C)ncc(CO)c3cc2C(=O)Nc2ccccc2OC)c1 | 13 | -3
CCCCCOc1ccccc1C(=O)NCCC(=O)O | 6 | -7
O=C(CSc1ncccn1)N/N=C/c1cccc([N+](=O)[O-])c1 | 3 | .
CCOC(=O)c1cccc(NC(=O)CSc2nnc(COc3ccccc3)n2CC)c1 | 3 | 5
O=C(NC(Cc1ccccc1)C(=O)Oc1ccc2c(C(F)(F)F)cc(=O)oc2c1)OCc1ccccc1 (stereo unspecified) | 4 | .
O=C1Nc2ccccc2N(O)N1c1ccc(S(=O)(=O)N2CCCCCC2)cc1 | 7 | .
N#CC1=C(N)OC2=C(C(=O)CCC2)C1c1ccccc1 (stereo unspecified) | 34* | .
Nc1c2c(nc3ccc(Br)cc13)N(Cc1ccccc1)CC2 | 28* | .
Cc1ccc(SC(C)C(=O)Nc2cccc(N(C)S(C)(=O)=O)c2)cc1 (stereo unspecified) | 33* | 16
O=C(O)[C@@H]1CCCC[C@@H]1C(=O)N1CCc2ccccc2C1CN1C(=O)c2ccccc2C1=O (stereo partly specified) | 64* | -18
Cn1cc([N+](=O)[O-])c(C(=O)Nc2ccn(Cc3c(F)c(F)cc(F)c3F)n2)n1 | 15 | 11
Cc1[nH]c2ccccc2c1C(=O)CSc1ccccc1 | 22 | .
CCCCNS(=O)(=O)c1ccc(OCC(=O)OC)cc1 | 7 | .
Cc1sc(NC(=O)Cc2ccc3c(c2)OCO3)nc1-c1ccc2c(c1)CCN2C(=O)c1cccc(F)c1 | 53* | .
CCCNC(=O)C(=O)N/N=C/c1cccs1 | 50* | .
C/C(=N/NC(=O)CNC(=O)Cc1ccccc1)c1ccco1 | 14 | .
CN(CCOC(=O)c1ccc2c(c1)OCCO2)Cc1ccccc1 | 22 | -4
CC(=O)Nc1ccc(-c2nnc(SCc3ccccc3C#N)n2C)cc1 | 24* | -2
FC(F)Oc1ccc(/C=N/c2c(-c3ccc(OC(F)F)cc3)nc3n2CCS3)cc1 | 3 | 2
CC(C)NC(=S)Nc1ccc2cn[nH]c2c1 | 15 | .
Cc1ccc(/C=N/NC(=O)c2ccccn2)s1 | 11 | .
Cc1cc(O)ccc1NC(=O)CCN1C(=O)c2ccc([N+](=O)[O-])cc2C1=O | 16 | .
SMILES | Measles CPE | cytoskel mod
CCNc1cc2oc(=O)c(CN3CCOCC3)c(C)c2cc1C | 43* | -34
COCCOC(=O)C1=C(C)N(Cc2ccccc2)C(=O)NC1c1ccc(OC)cc1 (stereo unspecified) | 52* | 6
N#Cc1c2c(c(-c3ccco3)[nH]c1=O)CCCC2 | 46* | -19
COc1cc2c(c(OC)c1)C(c1ccncc1)CC(=O)N2 (stereo unspecified) | 16 | .
Cc1cccc(N2CCN(C(=O)NCc3ccc(Cl)cc3)CC2)c1 | 14 | -8
Cc1cc(C)nc(SCC(=O)N/N=C/c2cccc([N+](=O)[O-])c2)n1 | 49* | .
COc1ccc(Br)cc1/C(C)=N/NC1=NCCN1 | 8 | 10
C[C@H](NS(=O)(=O)c1ccccc1)C(=O)OCC(=O)NC(=O)Nc1ccc2c(c1)OCCO2 | 6 | .
O=C(Nn1c(-c2ccc(F)cc2)nc2ccccc2c1=O)C1CCCCC1 | 21 | -8
CCC(=O)c1ccc(OCC(O)CN2CCN(C(c3ccccc3)c3ccccc3)CC2)cc1 (stereo unspecified) | 10 | 6
Cc1ccc(NC(=O)C2(c3ccccc3)CCOCC2)c([N+](=O)[O-])c1 | 3 | .
CC(C)CNC(=O)COc1cccc(C(=O)NCc2ccccc2)c1 | 4 | .
CCNc1oc(COc2cccc(C)c2)nc1C#N | 38* | 14
O=C(CCn1cnc2ccccc2c1=O)Nc1nc(-c2ccc(Br)cc2)cs1 | 11 | .
CCCCNS(=O)(=O)c1ccc(NC(=O)c2c(-c3ccccc3Cl)noc2C)cc1 | 5 | 5
C=CCNC(=O)COc1cc(C)ccc1C | 10 | .
O=C(CSc1nnc(C2CC2)n1-c1ccccc1)Nc1ccc(N2CCOCC2)cc1 | 39* | -17
CC/C(=N\NC(=O)c1ccc(N(C)C)cc1)c1ccccc1 | 2 | .
C=CCn1c(SCC(=O)c2cccs2)nc2sc(C)c(C)c2c1=O | 8 | -9
Nc1[nH]nc2nc(N3CCCC3)nc(-c3ccccc3)c12 | 8 | .
CS(=O)(=O)Nc1ccc(C(=O)N2CCN(c3ccccc3)CC2)cc1 | 42* | 31
CCOC(=O)c1c(NC(=O)C2COc3ccccc3O2)sc2c1CC(C)(C)NC2(C)C (stereo unspecified) | 47* | .
C=CCn1c(SCC(=O)N2CC(=O)Nc3ccccc32)nc2scc(-c3ccccc3)c2c1=O | 81* | 3
COc1ccccc1NC(=O)Cn1cnc2sc(C)c(S(=O)(=O)N3CCCCC3)c2c1=O | 1 | .
COCCNC(=O)CSc1nnc(CCCN2C(=O)c3cccc4cccc(c34)C2=O)n1-c1ccccc1 | 12 | .
SMILES | Measles CPE | cytoskel mod
O/N=C1/C2C3C(Br)C4C5CC(C1C53)C24 (stereo unspecified) | 2 | .
Cc1ccc2ccc(C(Nc3ccccn3)c3ccccc3)c(O)c2n1 (stereo unspecified) | 18 | 7
Cc1cc(C)nc(NS(=O)(=O)c2ccc(N/C=C\C(=O)c3ccc(Cl)cc3)cc2)n1 | 4 | 4
Cn1nc(C(=O)NCc2ccco2)c2ccccc2c1=O | 24* | .
Cc1ccc(C(=O)/C=C/Nc2cccc([N+](=O)[O-])c2)o1 | 9 | .
COc1ccc(CCC(N)=O)cc1OC | 27* | 10
CC(C)(C)c1ccc(/C=C/C(=O)Nc2nncs2)cc1 | 5 | .
S=C(Nc1ccccc1Cl)N1CCOCC1 | 10 | .
Cc1nonc1NC(=O)CSc1nc(C2CCCCC2)nc2ccccc12 | 9 | 83*
O=C(CCC(=O)c1cccs1)NCC(=O)Nc1ccc(F)c(F)c1F | 9 | .
COc1ccc(Cl)cc1C(=O)NNC(=O)c1cccc(S(=O)(=O)N(C)C)c1 | 73* | .
CCN(CC)c1ccc(C=C2C(=O)OC3(CCCC3)OC2=O)cc1 | 40* | .
C=CCn1c(=O)c2ccccc2n2c(SCc3cc(=O)n4ccsc4n3)nnc12 | 66* | 6
CC12CCC(C(=O)Nc3ccccc3Cl)(C(Br)C1=O)C2(C)C (stereo unspecified) | 36* | .
COc1ccc(Nc2ccc(N3C(=O)CCCC3=O)cc2[N+](=O)[O-])c(OC)c1 | 4 | .
CCn1c2ccccc2c2nnc(SCC(=O)Nc3c(C)n(C)n(-c4ccccc4)c3=O)nc21 | 3 | 0
Cc1ccc(C(=O)N/C(=C/c2ccco2)C(=O)OCN2C(=O)c3ccccc3C2=O)cc1 | 16 | .
O=C(NCCCNCc1ccccc1)c1ccncc1 | 40* | 8
CC1(C)C(c2ccccc2)=[N+]([O-])C2(CCCCC2=O)N1O (stereo unspecified) | 21 | -3
Cc1c(-c2ccccc2)[nH]n2c(=O)c3c(nc12)CCCC3 | 18 | .
CCOC(=O)c1c(-c2ccccc2)csc1/N=C/C1C(=O)CCCC1=O | 53* | .
Cc1[nH]nc2ncc(C(=O)c3cc(F)ccc3O)cc12 | 5 | .
COc1ccc(/C=C(\C#N)C(=O)OCC(=O)NCc2ccc(Cl)cc2)cc1 | 12 | .
Cc1nn(CC(=O)Nc2cc(S(=O)(=O)N(C)C)ccc2Cl)c(C)c1[N+](=O)[O-] | 41* | .
